Hit rate of the full screen: of about 5,500 compounds, about 2,000 (36%) were called active. About 18% were inconclusive and are not listed. Cut-off read from the data, not from the text of the source: active = normalized growth mostly below about 0.91 (no sharp cut-off); inconclusive = no clear call, values can overlap the other calls; inactive = mostly above about 0.92. This is one part of the list.
Assay: chemical genetic growth profiling, strain panel (AID 1159580);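 note: tested at 20 µM; growth read once vehicle control cultures reached saturation at 30 °C; 1 = growth at the plate median or of vehicle wells; lower values mean less growth of the strain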
Settings: S. cerevisiae deletion strains, growth OD
[1] = locus YAL040C, strain CLN3, active compounds read low
[2] = locus YCL061C, strain MRC1 (second series), active compounds read low
[3] = locus YDR363W, strain ESC2, active compounds read low
[4] = locus YER002W, strain NOP16, active compounds read low
[5] = locus YNL175C, strain NOP13, active compounds read low
[6] = locus YNL197C, strain WHI3, active compounds read low
[7] = locus YNL224C, strain SQS1, active compounds read low
[8] = locus YNL322C, strain KRE1, active compounds read low
[9] = locus YOR083W, strain WHI5 (second series), active compounds read low
[10] = locus YPL055C, strain LGE1, active compounds read low
[11] = locus YPL241C, strain CIN2, active compounds read low

Measured: normalized growth

O[Si](CCCN1CCCCC1)(c1ccc(F)cc1)C1CCCCC1 (configuration not stated)
inactive: [1] 0.964 | [2] 0.986 | [3] 0.988 | [4] 1.04 | locus YGR229C, strain SMI1, active compounds read low 0.972 | locus YJR075W, strain HOC1, active compounds read low 1.02 | locus YMR263W, strain SAP30, active compounds read low 1 | [5] 0.995 | [6] 1.01 | [7] 1.01 | [8] 0.982 | [9] 1.08 | [10] 0.981 | [11] 0.994

CC1=CC(=O)C(CCOCCC2=CC(=O)C(C)=CC2=O)=CC1=O
inactive: locus YAR019C, strain CDC15, active compounds read low 0.981 | locus YBL105C, strain PKC1, active compounds read low 0.99 | locus YBR135W, strain CKS1, active compounds read low 0.985 | locus YBR136W, strain MEC1, active compounds read low 0.982 | locus YBR160W, strain CDC28, active compounds read low 0.983 | locus YDL017W, strain CDC7, active compounds read low 0.992 | locus YDL028C, strain MPS1, active compounds read low 0.981 | locus YDL101C, strain DUN1, active compounds read low 0.973 | locus YDL108W, strain KIN28, active compounds read low 0.983 | locus YDL132W, strain cdc53, active compounds read low 0.988 | locus YDL214C, strain PRR2, active compounds read low 0.701 | locus YDR052C, strain DBF4, active compounds read low 0.991 | locus YDR054C, strain cdc34, active compounds read low 0.986 | locus YDR226W, strain ADK1, active compounds read low 0.979 | locus YDR477W, strain SNF1, active compounds read low 0.706 | locus YER123W, strain YCK3, active compounds read low 0.806 | locus YER133W, strain GLC7, active compounds read low 0.765 | locus YFL009W, strain cdc4, active compounds read low 0.993 | locus YFL029C, strain CAK1, active compounds read low 0.987 | locus YFR003C, strain YPI1, active compounds read low 0.989 | locus YFR019W, strain FAB1, active compounds read low 0.864 | locus YFR028C, strain CDC14, active compounds read low 0.985 | locus YGR040W, strain KSS1, active compounds read low 0.739 | locus YGR052W, strain FMP48, active compounds read low 0.7 | locus YGR092W, strain DBF2, active compounds read low 0.917 | locus YHR079C, strain IRE1, active compounds read low 1.07 | locus YHR205W, strain SCH9, active compounds read low 0.958 | locus YIL147C, strain SLN1, active compounds read low 0.984 | locus YJL095W, strain BCK1, active compounds read low 0.863 | locus YJL128C, strain PBS2, active compounds read low 0.934 | locus YJR016C, strain ILV3, active compounds read low 0.987 | locus YJR066W, strain TOR1 (second series), active compounds read low 0.804 | locus YJR066W, strain TOR1, active compounds read low 0.502 | locus YKL048C, strain ELM1, active compounds read low 0.981 | locus YKL067W, strain YNK1, active compounds read low 0.857 | locus YKL101W, strain HSL1, active compounds read low 0.945 | locus YKL193C, strain SDS22, active compounds read low 0.995 | locus YKL203C, strain TOR2, active compounds read low 0.976 | locus YLR133W, strain CKI1, active compounds read low 0.953 | locus YLR403W, strain SFP1, active compounds read low 0.938 | locus YML070W, strain DAK1, active compounds read low 0.866 | locus YMR001C, strain CDC5, active compounds read low 0.984 | locus YMR205C, strain PFK2 (second series), active compounds read low 0.97 | locus YMR277W, strain FCP1, active compounds read low 0.987 | locus YNL006W, strain LST8, active compounds read low 0.996 | locus YNL020C, strain ARK1, active compounds read low 0.959 | locus YNL161W, strain CBK1, active compounds read low 0.986 | locus YNL183C, strain NPR1, active compounds read low 0.793 | locus YNL207W, strain RIO2, active compounds read low 0.992 | locus YNL222W, strain SSU72, active compounds read low 0.99 | locus YNL307C, strain MCK1 (second series), active compounds read low 0.969 | locus YOL078W, strain AVO1, active compounds read low 0.989 | locus YOL136C, strain PFK27, active compounds read low 0.818 | locus YOR061W, strain CKA2, active compounds read low 0.946 | locus YOR119C, strain RIO1, active compounds read low 0.972 | locus YOR231W, strain MKK1, active compounds read low 1.05 | locus YOR329C, strain SCD5, active compounds read low 0.999 | locus YPL031C, strain PHO85, active compounds read low 0.778 | locus YPL153C, strain RAD53, active compounds read low 0.909 | locus YPL204W, strain HRR25, active compounds read low 0.899 | locus YPL209C, strain IPL1, active compounds read low 0.991 | locus YPR025C, strain CCL1, active compounds read low 0.991 | locus YPR106W, strain ISR1, active compounds read low 0.986 | locus YPR111W, strain DBF20, active compounds read low 0.98 | strain NNK1, active compounds read low 0.993 | strain TSCII, active compounds read low 0.991
active: locus YHR082C, strain KSP1, active compounds read low 0.444 | locus YLR113W, strain HOG1, active compounds read low 0.685 | locus YPL256C, strain CLN2, active compounds read low 0.234

CCOC(=O)C1=C(C)NC(=S)NC1c1cccc(O)c1 (configuration not stated)
inactive: locus YAL013W, strain DEP1, active compounds read low 0.995 | [1] 0.985 | [2] 1 | [3] 1 | [4] 0.989 | locus YGR078C, strain PAC10, active compounds read low 1 | locus YNL153C, strain GIM3, active compounds read low 0.976 | [5] 0.995 | [6] 0.99 | [7] 0.996 | [8] 0.997 | [9] 0.968 | [10] 0.991 | [11] 1

Reference: PubChem BioAssay AID1159580 (chemical genetic matrix, 2015)
